Out of some 69,000 compounds screened, about 8,600 (12%) showed an effect of 50% or more. The full list was thinned out, with strong results kept by preference.

The experiment has as its system Plasmodium berghei. The experiment can be described thus: Screen against P. berghei liver stage (PbLuc), transformed with Luciferase, at 10uM. The conditions noted are these: tested at 10 uM. It counts as functional, HepG2.
On to `CN(CC1(CO)CCCC1)[C@@H]1c2ccccc2C2(CCNCC2)[C@H]1O`, for which the INHIBITION is 2.18%.
`Cc1nnc(SCC(=O)NCc2ccc3c(c2)CCC(=O)N3)s1`: the INHIBITION turned out to be 72.3%.
The figure for `CN(C)C(=O)c1ccc(C2CCCN2C(=O)CCC2=NNC(=O)CC2)s1` (stereo not given) is 56.7%.
For `CN(c1cccnn1)C1CCN(C(=O)c2n[nH]c3c2CCC3)CC1`, the INHIBITION was determined as -16.7%.
`CC1CCCN(CCCNC(=O)c2cn(C)nc2-c2cccnc2)C1` (stereo not given): the INHIBITION is given as 13.2%.
The figure for `CCN(Cc1ccc2c(c1)OCO2)S(=O)(=O)N(C)C` is -21.9%.
As for `CC(C)NC(=O)C1CN(C(=O)N2CCCC2)CC12CCOCC2` (stereo not given), the INHIBITION was 22.7%.
The result for `O=C(NCC(O)c1cccc(F)c1)c1cccnc1O` (stereo not given) reads 50.1%; that for `O=C(C1CCOCC1)N1C[C@@H]2[C@@H](C1)OCC(=O)N2CC1CC1`, 7.96%.
The result for `Cc1ccc(CN2Cc3nnn(C)c3C(COCC3CC3)C2)s1` (stereo not given) reads 71.8%.
The figure for `Cc1c(CNC2CCN(c3ccccc3OC(F)F)C2)cnn1C` (stereo not given) is 5.64%; for `CN(Cc1ncc(-c2ccccc2)o1)CC1CCCN1c1cccnn1` (stereo not given) it is 37%.
With `FC(F)(F)c1ccc2nc([C@H]3CCN(C4CCC4)C3)[nH]c2c1`, the INHIBITION was 39.2%.
The result for `CCCS(=O)(=O)N1Cc2ccnn2CC(c2nc(C)no2)C1` (stereo not given) reads 28.2%; that for `CC(C)c1nccn1Cc1cc(C(=O)NCC(F)(F)F)n[nH]1`, 94%.
Take `Cc1cc(-c2nn3c(C4CC4)nnc3s2)on1`: the INHIBITION came to -6.47%.
The result for `CSCc1noc(CNC(=O)C2CCN(C(C)C)CC2)n1` reads 8.51%.
Turning to `CS(=O)(=O)NC1CCN(C(=O)NCc2cc[nH]n2)CC1`, the INHIBITION is 8.64%.
The result for `CN(C)C(=O)C1CCCN1CCCNC(=O)c1ccccc1Cl` (stereo not given) reads 42.5%; that for `CS(=O)(=O)NCCCNC(=O)NCc1ccccc1`, -40.2%; that for `Cc1ncsc1-c1nnc(C2CCN(Cc3ccccc3F)CC2)o1`, 59%.
Regarding `CCn1ccnc1CN1CCN(CCCS(C)(=O)=O)CC1C` (stereo not given), the INHIBITION is listed as 8.31%.
The figure for `O=C(NC[C@H]1C[C@@H]2CCN1C[C@@H]2CN1CCOCC1)Nc1ccsc1` is 41.1%; for `CCc1ncnc2c1CCN(Cc1ccccn1)CC2` it is -9.48%.
The result for `O=C(Nc1nc[nH]n1)c1cc(-c2ccc(F)cc2)n[nH]1` reads 16%.
On to `CSc1ncccc1C(=O)N(CCO)Cc1ccccc1`, for which the INHIBITION was 21.4%.
The figure for `Cc1ccsc1CNC(=O)CCc1c(C)nc2cc(O)nn2c1C` is 40.2%.
Take `Cc1ccccc1CN1CCCN(C(=O)c2ccn(C)c(=O)c2)CC1`: the INHIBITION is on record as -7.46%.
The result for `NC1CCN(C2CCN(c3ccc(-c4ccco4)cc3)CC2)CC1` reads 65%; that for `O=C(O)c1ccn(COc2c(Cl)cccc2Cl)n1`, 0.207%.
The result for `Cc1cccc(C2(CNC(=O)c3ccnc(N(C)C)c3)CCOCC2)c1` reads 13.5%; that for `CCn1cc(CN2CCCN(C(=O)c3cc(C)no3)CC2)cn1`, 25.4%; that for `O=C1C[C@H]2[C@@H](CCN2C(=O)c2ccccc2)N1CCN1CCOCC1`, 30.1%.
For `Cn1cc(CCC(=O)NC(c2ccc(F)cc2)C(F)(F)F)cn1` (stereo not given), the INHIBITION is -4.52%.
Turning to `Cc1csc(NC(=O)c2cnc(C3CCCN(C)C3)cn2)n1` (stereo not given), the INHIBITION was 71.3%.
As to `CNC(=O)[C@@H](c1ccccc1F)N1CCC[C@H]1C(=O)NC1CCCC1`, the INHIBITION was -49.3%.
The result for `CN(C(=O)c1ccccn1)c1nnc(C2CCOC2)s1` (stereo not given) reads -13.745%; that for `Cc1nn(C)c2nc(N3CCC(C(O)c4ccccn4)CC3)sc12` (stereo not given), 55.4%; that for `COc1cccc(F)c1-c1c[nH]c(C)n1`, 11.8%.
The result for `c1ccc2sc(N3CCCC4(CCOC4)C3)nc2c1` (stereo not given) reads -50.5%; that for `Cc1nc(CN2CCC23CCN(Cc2ccco2)CC3)cs1`, 49.4%.
The result for `CCn1cncc1-c1nc2c([nH]1)CC(C)(C)CNC2=O` reads -23.2%; that for `CC(C)N1CC[C@H](c2nc3ccc(C(F)(F)F)cc3[nH]2)C1`, 30.3%; that for `Cc1nn(C)c2c(=O)n(C)c(NCC3CCCO3)nc12` (stereo not given), 49.1%.
As for `Cc1nnsc1-c1nnc2sc(C3CCC3)nn12`, the INHIBITION amounted to -13.1%.
`CCn1cc(S(=O)(=O)N2CCN(C(=O)c3cc(Br)cs3)CC2)c(C)n1`: the INHIBITION was 38.3%.
The result for `Cc1cc2n(n1)[C@@H](C(F)(F)F)C[C@@H](C1CCCN(C(=O)C(C)C)C1)N2` (stereo not given in full) reads 1.5%; that for `Cc1c[nH]c(CN2CCCn3nc(CNS(C)(=O)=O)cc3C2)n1`, 66.6%; that for `COc1ccc(C(=O)NCc2ccon2)cc1F`, 11.6%.
As for `CC(C)n1ccnc1CN1CCOC(C)(C(=O)N2CCOCC2)C1` (stereo not given), the INHIBITION was 38.2%.
`c1ccc2sc(N3CCCN(c4ncnc5c4CCNC5)CC3)nc2c1`: the INHIBITION was 74.5%.
For `CCOc1ccc(C(C)Nc2ncnc3c2CCNC3)cc1OCC` (stereo not given), the INHIBITION was 47.9%.
The figure for `O=C(NC[C@H]1OC[C@@H](NCc2ccccc2)[C@@H]1O)Nc1ccccc1` is 17.7%; for `COCCN1C(=O)[C@]2(CC[C@@H]3CN(C(=O)NC(C)C)C[C@@H]32)N=C1C` it is 57.1%; for `CCS(=O)(=O)N1CC[C@H]2CO[C@H](CN(C)C)[C@H]2C1` it is 19.4%.
With `CC(=O)N1CCN(C2CCCCc3ccccc32)CC1` (stereo not given), the INHIBITION is recorded as -1.16%.
The result for `CC(C)(C)OC(=O)N[C@H]1CCN(c2cncc(Br)c2)C1` reads 22%.
For the compound `CCCc1nc(C(=O)NC(COC)c2ccnn2C)cs1` (stereo not given), the INHIBITION was determined as 16.3%.
The result for `CN(Cc1noc(C2CC2)n1)C1CCN(Cc2ccncc2)C1` (stereo not given) reads 45.8%; that for `CCOCCn1nc(C)cc1C(=O)N(C)Cc1cccc2ncccc12`, 36%.
The result for `Cc1nnc(CN(CCc2ccccc2)C2CCN(C)CC2)s1` reads 4.12%; that for `O=c1cc(N2CCNCC2)cnn1CCCn1cccn1`, 49.9%; that for `O=C(c1cn(-c2ccccc2Cl)nn1)N1CCSCC1`, -28.8%.
The result for `Cc1n[nH]c2c1C(c1cnn(C)c1)SCC(=O)N2` (stereo not given) reads -2.37%; that for `O=C(Cn1ccnc1)N1C[C@@H]2CC[C@H](Oc3ccccc3F)[C@@H]2C1`, -6.92%.
Take `COC(=O)[C@H](C)NC(=O)CSCc1nc2sc(C(C)C)cc2c(=O)[nH]1`: the INHIBITION was 28.7%.
As for `Cc1nccc(C2CCCCN2Cc2cccc(F)c2)n1` (stereo not given), the INHIBITION amounted to 43.6%.
The figure for `Cc1cnc(CN2CCC(N(C)Cc3nnc(C)n3C)C2)cn1` (stereo not given) is 62.3%.
The figure for `Cc1sc(C(=O)NC(C)C)cc1S(=O)(=O)N(C)C` is -16.8%.
The figure for `Fc1ccc(-c2noc([C@@H]3Cc4nc[nH]c4CN3)n2)cc1` is -9.26%; for `O=C1CCCN1Cc1nnc2n1CCCN(C(=O)c1ccc[nH]1)C2` it is 53%; for `c1ccc2oc(CCCN3CCCC3Cn3cncn3)nc2c1` (stereo not given) it is 30.8%.
As to `c1ccc(CN2CCc3ncnc(C4CCOC4)c3CC2)nc1` (stereo not given), the INHIBITION was determined as 33%.
The figure for `CS(=O)(=O)NCc1cncc2c1CCN(C(=O)c1cccnc1)C2` is 4.57%; for `CN(CCCc1cnn(C)c1)Cc1cc2n(n1)CCCN(C)C2` it is 65.7%.
The figure for `CCC(CC)CN1CCN(CC(=O)Nc2ccc3nsnc3c2)CC1` is 8.99%; for `Cc1cn[nH]c1C1COCCN1Cc1c[nH]cn1` (stereo not given) it is 35.6%.
In the case of `Cc1ncsc1C(=O)NC1CCN(Cc2cccc3c2OCCO3)CC1`, the INHIBITION was determined as 33.8%.
The figure for `CC(=O)Cn1c(C)cc(=O)c2cc(F)ccc21` is 82.4%; for `CC(C)NC(=O)N1CCC2(CC(=O)N(c3ccccc3)C2)C1` (stereo not given) it is 28.4%; for `Cn1ncc2c1C(COCC1CC1)CN(S(C)(=O)=O)C2` (stereo not given) it is 33.4%.
As for `CC(NC(=O)NCc1cccs1)c1ccc2c(c1)CCC(=O)N2` (stereo not given), the INHIBITION is given as -27.8%.
Consider `COc1ncccc1C(=O)NC1CCOc2ccccc21` (stereo not given), for which the INHIBITION was 33.3%.
The result for `CSC1(CNC(=O)N(C)Cc2ccc(C)s2)CCOCC1` reads 57.3%; that for `Cn1cccc1C(=O)N1CCC2(CCCN2Cc2ccccc2)CC1`, 45.3%.
Regarding `CCCN(CCOC)C(=O)c1cc(Cn2c(C)nc3ccccc32)[nH]n1`, the INHIBITION was 65.7%.
Take `O=C(c1ccccn1)N1CC[C@@H](N2CCOCC2)[C@@H]1Cc1ccccc1`: the INHIBITION was determined as 39.2%.
The figure for `Cc1ccc(S(=O)(=O)N(CC2CCOC2)C2CC2)cc1N(C)C` (stereo not given) is 17.1%.
`CCS(=O)(=O)CC(=O)NCC1(c2c(F)cccc2F)CCCC1`: the INHIBITION is on record as 57.4%.
The figure for `Cc1ccsc1CN1CCC(c2nnc(Cn3cccn3)n2C)CC1` is 25.4%.
The figure for `CCS(=O)(=O)CC(=O)NC1CCc2nccn2C1` (stereo not given) is 36.3%; for `CC(=O)NCCNC(=O)Nc1cccc(Cl)c1SC(F)F` it is 46.4%.
In the case of `COCCCSc1ccc(NCc2ccc(C)cn2)cc1`, the INHIBITION is on record as 72.2%.
As for `CCOC(=O)N1CCN(c2nc(N)c3ccccc3n2)CC1`, the INHIBITION is given as -90.8%.
As for `CC(CN(C)C(=O)c1cn(C)nc1-c1ccc(F)cc1F)C(=O)O` (stereo not given), the INHIBITION was 24.4%.
The result for `CC(C)n1ncc2c1NC(=O)CC21C(=O)Nc2cc(Cl)cc(Cl)c21` (stereo not given) reads 89.6%; that for `Cc1c(C(C)NC(=O)C2CCCCC2)cnn1C` (stereo not given), 8.12%; that for `Cc1ccc2c(n1)N(CCN(C)C)CCN(Cc1c(C)noc1C)C2`, 42.6%.
The result for `NC(=O)C1CCN(C(=O)CCn2c(C(F)(F)F)cc3cccnc32)CC1` reads 1.5%; that for `CN1CCOCC12CCN(Cc1ccoc1)CC2`, -13.2%.
The figure for `O=C(N[C@@H]1CCN(Cc2ccc(F)cc2F)C[C@H]1O)c1cccnc1` is -26.8%.
For the compound `Cc1cccc2[nH]c(C3CCCN3Cc3ccc(CO)o3)nc12` (stereo not given), the INHIBITION stood at -59.5%.
With `COc1cccc(C2CC(=O)Nc3nc(N4CCCCC4)sc32)c1OC` (stereo not given), the INHIBITION is reported as 19.3%.
Regarding `CN(Cc1ccccc1C#N)C1CCN(CCc2ccccn2)CC1`, the INHIBITION is listed as -52.5%.
The figure for `CCN(Cc1nc2c(cnn2C)c(=O)[nH]1)c1cccc(C)c1` is 11.2%.

The values are drawn from ChEMBL document CHEMBL4513216, “Probing the Open Global Health Chemical Diversity Library for Multistage-Active Starting Points for Next-Generation Antimalarials” (ACS Infect Dis, 2020).
